For twelve compounds, outcome results are on record in PubChem BioAssay AID651840 (Vanderbilt Specialized Chemistry Center, 2012).

Entries with a potency or affinity are not part of this list. Calls of active or inactive are those of the source.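 How the source made its calls: active means mean concentration giving half inhibition of the glutamate calcium response below 30 µM; inactive means the rest.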

Metabotropic glutamate receptor 3 (Rattus norvegicus), sequence (P31422 whole entry, looked up): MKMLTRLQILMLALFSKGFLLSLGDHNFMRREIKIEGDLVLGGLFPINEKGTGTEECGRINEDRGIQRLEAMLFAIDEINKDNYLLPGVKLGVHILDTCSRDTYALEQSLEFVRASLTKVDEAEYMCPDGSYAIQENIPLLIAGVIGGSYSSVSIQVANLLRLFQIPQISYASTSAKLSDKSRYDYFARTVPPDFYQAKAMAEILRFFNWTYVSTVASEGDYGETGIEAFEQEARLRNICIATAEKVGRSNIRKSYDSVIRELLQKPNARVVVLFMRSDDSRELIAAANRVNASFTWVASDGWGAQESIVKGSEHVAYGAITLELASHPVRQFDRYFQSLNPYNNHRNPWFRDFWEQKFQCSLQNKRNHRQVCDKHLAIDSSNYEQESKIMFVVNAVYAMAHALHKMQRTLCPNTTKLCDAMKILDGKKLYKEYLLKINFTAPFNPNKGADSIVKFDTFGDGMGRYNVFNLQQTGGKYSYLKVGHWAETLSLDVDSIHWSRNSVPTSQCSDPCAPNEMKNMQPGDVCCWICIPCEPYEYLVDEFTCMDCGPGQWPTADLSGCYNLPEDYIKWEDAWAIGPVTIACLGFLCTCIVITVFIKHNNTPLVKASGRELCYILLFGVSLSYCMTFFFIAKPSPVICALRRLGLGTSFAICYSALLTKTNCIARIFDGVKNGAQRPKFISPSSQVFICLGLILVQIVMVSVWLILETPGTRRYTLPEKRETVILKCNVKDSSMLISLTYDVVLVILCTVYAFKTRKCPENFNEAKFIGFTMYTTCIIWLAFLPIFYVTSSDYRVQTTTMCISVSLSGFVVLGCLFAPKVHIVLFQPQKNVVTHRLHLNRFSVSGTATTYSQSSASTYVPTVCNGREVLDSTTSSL

This experiment concerns the target Metabotropic glutamate receptor 3 (Rattus norvegicus) (UniProt P31422). In words: inhibitors of rat mGlu3 Galpha15 signaling – TREx293 cells, calcium flux, mGlu3 NAM project, dose response (AID 651840). The conditions noted are these: TREx293 mGlu3/Galpha15, calcium fluorescence, glutamate EC80. For orientation: Calcium assays in cells follow changes in intracellular calcium, usually with a dye or a luminescent sensor.
For the compound `O=C(c1ccc2cc(-c3cccc(-c4ccccc4)c3)ccc2c1)N1CCCC(CO)C1` (configuration not stated), the result was inactive.
Then `COc1ccc(C#Cc2ccc(C(=O)N3CCCC(O)(c4ccccc4)C3)cc2)cc1` (configuration not stated), with “inactive”; and `COc1ccc(C#Cc2ccc(C(=O)N3CCCC(O)(c4ccccc4OC)C3)cc2)cc1` (configuration not stated), with “inactive”; and `COc1ccc(C#Cc2ccc(C(=O)N3CCCC(O)(c4ccncc4)C3)cc2)cc1` (configuration not stated), with “inactive”.
`COc1ccc(C#Cc2ccc(C(=O)N3CCCC(O)(c4cccc(OC)c4)C3)cc2)cc1` (configuration not stated): the result was inactive.
For the compound `COc1ccc(C#Cc2ccc(C(=O)N[C@@H]3CCCNC3)cc2)cc1`, the result was inactive.
Then `COc1ccc(C#Cc2ccc(C(=O)N3CCCC(O)(c4ccc5ccccc5c4)C3)cc2)cc1` (configuration not stated), with “inactive”; and `COc1ccc(C#Cc2ccc(C(=O)N3CCCC(O)(c4cccc(F)c4)C3)cc2)cc1` (configuration not stated), with “inactive”; and `COc1cccc(COc2ccc(C(=O)N3CC(O)C3)cc2)c1`, with “inactive”.
The value for `COc1ccc(C#Cc2ccc(C(=O)N3CCCC(O)(c4ccc(F)cc4)C3)cc2)cc1` (configuration not stated) was “inactive”.
The value for `COc1ccc(C#Cc2ccc(C(=O)N3CCCC(O)(CCC4OCCCO4)C3)cc2)cc1` (configuration not stated) was “inactive”; that for `COc1ccc(C#Cc2ccc(C(=O)N3CCCC(O)(c4ccc(Cl)cc4)C3)cc2)cc1` (configuration not stated) was “inactive”.
